Source: PubChem
The list is not random: actives were taken first. Their share in the collection is about 9.2%.
ELG1 DNA repair – inhibitors of ELG1-dependent DNA repair in HEK293T cells; HEK293T ELG1-luciferase reporter, luminescence, 16 h; DNA damage induced by 5-fluorouridine; Potency, µM (doses to about 46.1 µM), inactives show top-dose activity change, negative = inhibition, actives largely listed as inhibitors; 2.3% of 330,000 active; AID 504467; further: on the % scale 0 is the no-effect control and ±100 the full control effect; nearly all actives have a fitted effect of over 55% in size
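Luminescence from the luciferase reporter, measured 30 min after ONE-Glo reagent at room temperature, was the read-out. Beforehand, 2,000 cells per well were exposed for 16 hr at 37 °C to 5-fluorouridine together with compound or vehicle.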
Rab9 promoter act – activates the Rab9 promoter. Potency, µM (doses to about 9.22 µM), without a hit: at the highest dose activation, negative = inhibition, hits mostly activators. AID 485297. Huh7 Rab9 promoter-luciferase reporter, luminescence, 24 h. 2.8% of 320,000 active; further: % of control where 0% means no effect; nearly all actives have a fitted effect of over 60% in size
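Huh7 cells stably carrying Rab9 promoter–luciferase reporter, plated 1500 cells/well, compound added after 2 h and incubated 24 h at 37 °C; luciferase luminescence then read after 10 min with detection reagent.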
ELG1 genotoxic – inducers of genotoxicity in HEK293T ELG1-luciferase cells | AID 504466 | Potency, µM (highest dose often 46 µM), inactives show at the highest dose activity change, positive = activation, hits mostly activators | 1.3% of 330,000 active | HEK293T ELG1-luciferase reporter, luminescence, 16 h; further: % of control where 0% means no effect; nearly all actives have a fitted effect of over 60% in size
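Reporter readout depends on ELG1 protein level, which increases with genetic stress. After 16 hr compound exposure at 37 °C, luciferase activity was quantified using ONE-Glo.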
FLuc counter – firefly luciferase modulation, counter-screen for miR-21 project; P08659; purified FLuc, Km substrates, luminescence inhibition; Potency, µM (highest dose often 57.5 µM), for the others: top-dose activity change, negative = inhibition, actives largely listed as inhibitors; 6.9% of 360,000 active;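 further: plate controls were vehicle for no effect and reference inhibitor for full effect; nearly all actives have a fitted effect of over 55% in size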
Target sequence (P08659 whole entry, looked up): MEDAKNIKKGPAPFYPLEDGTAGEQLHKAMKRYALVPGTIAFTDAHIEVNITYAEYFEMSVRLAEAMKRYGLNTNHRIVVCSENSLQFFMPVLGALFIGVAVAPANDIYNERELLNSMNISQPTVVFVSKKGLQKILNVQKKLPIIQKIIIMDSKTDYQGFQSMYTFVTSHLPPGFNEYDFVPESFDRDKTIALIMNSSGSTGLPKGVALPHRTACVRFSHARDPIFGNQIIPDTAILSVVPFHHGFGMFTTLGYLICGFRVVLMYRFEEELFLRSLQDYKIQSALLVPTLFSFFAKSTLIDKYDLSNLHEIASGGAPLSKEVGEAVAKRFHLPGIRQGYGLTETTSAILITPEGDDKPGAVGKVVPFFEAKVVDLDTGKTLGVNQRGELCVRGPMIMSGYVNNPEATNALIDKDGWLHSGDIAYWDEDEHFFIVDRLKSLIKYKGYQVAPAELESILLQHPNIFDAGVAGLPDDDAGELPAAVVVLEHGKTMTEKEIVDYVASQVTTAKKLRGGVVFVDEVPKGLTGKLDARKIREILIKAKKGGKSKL
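Biochemical qHTS of compounds, final roughly 60 µM downward over six points, against 10 nM purified firefly luciferase using Km concentrations of substrates (10 uM D-luciferin, 10 uM ATP) in Tris acetate pH 7.5 buffer; luminescence output.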
SMN2 splice up – SMN2 splice variant enhancement | HEK293 SMN2-luciferase splicing reporter, luminescence, 30-36 h | Potency, µM (series often up to 46.1 µM), inactives show top-dose activity change, positive = activation, usual class: activators | 2.8% of 210,000 active; further: % of control where 0% means no effect; nearly all actives have a fitted effect of over 55% in size
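qHTS luciferase splicing reporter: luminescence rises when SMN2 exon 7 is included in transfected HEK293 cells. Compound exposure lasted 30-36 h at 37C, with 4.5 mM final sodium butyrate as control, followed by a ONE-Glo read.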
NPC1 prom act – activates the NPC1 promoter | Huh7 NPC1 promoter luciferase reporter, 24 h | Potency, µM (top dose mostly 9.22 µM), for inactives: at the highest dose activation, usual class: activators | 2.4% of 320,000 active; further: % of control where 0% means no effect; nearly all actives have a fitted effect of over 60% in size
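Huh7 cells stably carrying NPC1 promoter–luciferase, plated in Opti-MEM with 10% FBS for 2 h, were exposed to compound in DMSO for 24 h at 37 °C; luciferase reagent was added for 10 min and luminescence read.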
Active calls of the source: *; ? = inconclusive; / = not tested or not shown; [ ] = dose if it differs, or a comment. The call rests on the fitted dose curve; in most records, active means well fitted curve in the direction sought with a large enough effect; inconclusive means small, poorly fitted or top-dose-only effect, or another doubt; inactive means no such curve, though single readings can be large; an effect the other way counts as inactive or inconclusive. Potency means the concentration at half of the fitted maximal effect.

SMILES | ELG1 DNA repair | Rab9 promoter act | ELG1 genotoxic | FLuc counter | SMN2 splice up | NPC1 prom act
Cc1ccc(Nc2nc(-c3ccccc3)c(CC(=O)O)s2)cc1 | ? | 13.1% | ? | 13.5µM* | 2.1% | 2.0%
Cc1cc(NS(=O)(=O)c2ccc(NC(=O)COc3cc(C)c(Br)cc3C(C)C)cc2)no1 | / | / | / | ? | -5.3% | /
CCOC(=O)c1csc(N/N=C2\CCCc3ccccc32)n1 | -1.8% | 1.2% | -11.6% | ? | / | -1.1%
COc1cccc(Nc2ncnc3c2cnn3-c2cccc(C)c2)c1 | 15.2% | ? | 4.6% | 16.9µM* | -8.8% | ?
CCOc1cnc(-c2ccc(OC)cc2)o1 | ? | ? | ? | 9.53µM* | ? | 2.51µM*
Cc1ccccc1OCC(=O)Nc1ccccc1-c1ccccc1 | ? | 0.891µM* | ? | 4.78µM* | ? | 0.891µM*
Cc1ccc(OCC(=O)N/N=C/c2cn(C)c3ccccc23)cc1 | 3.5% | 10.7% | 3.5% | 10.7µM* | / | 2.8%
Cc1ccc(C(C)C)c(OCCCn2c(=O)oc3ccc(C)cc32)c1 | / | / | / | -9.8% | -18.9% | /
Cc1ccccc1OCC(=O)Nc1ccccc1C(=O)NC1CC1 | 5.17µM* | -2.9% | -12.8% | 3.9% | / | 11.1%
COc1ccccc1-c1cc(C(=O)N2CCc3ccccc3C2)c2ccccc2n1 | 13µM* | 0.3% | -6.4% | -0.3% | -24.2% | -4.6%
CN(c1ccc(F)cc1)S(=O)(=O)c1ccc(Cl)c(C(=O)NCC(c2ccco2)N2CCCCC2)c1 (stereo not drawn) | -15.1% | 1.6% | -3.8% | 2.0% | / | -1.5%
CC(=O)NNC(=O)c1nc(-c2ccccc2)c(C)o1 | -20.2% | -5.8% | 1.5% | 2.8% | / | -4.3%
COc1ccc(CC(=O)Nc2nc(-c3ccc(OC)c(OC)c3)cs2)cc1OC | 18.3µM* | -9.1% | -28.5% | -6.9% | / | -9.8%
Cc1ccc(C(=O)CCS(=O)(=O)c2ccc(F)cc2)cc1 | 11.8% | 4.7% | 10.3% | 0.757µM* | / | -3.9%
CC(=O)C[C@@H](O)CC(=O)[C@@H]1OC(=O)[C@@H](C)C/C=C\Cc2ccccc21 | 1.0% | / | -0.5% | / | / | /
Nc1nc(-c2cccs2)cs1 | ? | 27.8% | 3.6% | ? | -12.5%[9.22 µM] | ?
Cc1nc(S(=O)(=O)N(C)c2ccccc2)c(C#N)c(C)c1Cl | 23.1µM* | -5.2% | -12.0% | 0.5% | -41.8% | -1.4%
CCN1C(=O)c2cccc3c(NC(=O)c4ccc(OC)c(OC)c4)ccc1c23 | ? | -4.3% | 14.6µM* | 3.9% | / | -2.7%
O=C(Nc1ccccc1C(=O)N/N=C/c1ccc(O)cc1)c1ccccc1 | ? | ? | 15.2% | 0.151µM* | / | ?
CCCC/C=C/C(NC(=O)OCc1ccccc1Cl)c1ccccc1 (stereo not drawn) | / | / | / | / | -1.8% | /
COc1ccc(NC(=O)CSC2=Nc3ccccc3C3=NC(CC(=O)NCc4ccco4)C(=O)N23)cc1 (stereo not drawn) | / | / | / | -9.2% | / | /
CC(=O)Nc1sc2c(c1C#N)CCCC2 | / | / | / | 2.7% | -5.0% | /
C=CCn1c(CCNC(=O)c2ccc(Cl)c(Cl)c2)nnc1SCCOc1ccc(OC)cc1 | 16.4µM* | 0.3% | -10.1% | -5.7% | -37.9% | 2.4%
CC(=O)Oc1ccc2cc(-c3nc4ccccc4n3C)c(=O)oc2c1 | ? | 2.82µM* | ? | ? | ? | ?
Cc1cc(NC(=O)c2ccco2)ccc1NC(=O)Cc1cccs1 | ? | 11.5% | 12.7% | 15.1µM* | 17.9% | 14.1%
SMILES | ELG1 DNA repair | Rab9 promoter act | ELG1 genotoxic | FLuc counter | SMN2 splice up | NPC1 prom act
CC(=O)n1cc(/C=N/NC(N)=S)c2ccccc21 | 19.3% | -0.9% | 18.1% | -0.4% | ? | -0.3%
CC1(c2ccc(Cl)cc2)NC(=O)N(CC(=O)N2CCc3ccccc32)C1=O (stereo not drawn) | 22.0% | / | -0.5% | / | / | /
CCOc1ccccc1NC(=O)C(C)N(c1ccccc1)S(C)(=O)=O (stereo not drawn) | / | / | / | 0.5% | -11.4% | /
Cc1cccc(N2CCN(C(=O)NC3CCCCC3)CC2C)c1 (stereo not drawn) | -23.8% | -4.3% | -5.3% | 1.6% | / | -4.0%
Cc1ccc2nc(-c3ccc(NC(=O)CN4C(=O)c5ccccc5C4=O)cc3)sc2c1 | ? | 3.98µM* | 9.2µM* | 2.69µM* | 2.82µM* | ?
CCCOc1ccc(-c2cc(C(=O)NCC3CCCO3)c3ccccc3n2)cc1 (stereo not drawn) | ? | 20.4% | -10.3% | 3.01µM* | 8.5% | 11.7%
CC(=O)c1ccc(OC(=O)c2cccs2)cc1 | 7.1% | -3.5% | -6.5% | 12µM* | 9.6% | 5.4%
COc1cc(/C=N/O)ccc1OCc1ccccc1Cl | ? | 1.58µM* | 16.4µM* | 6.75µM* | 11.2µM* | 3.16µM*
Cc1nc2ccccc2c(=O)n1/N=C/c1ccccc1O | ? | 1.1% | 14.0% | ? | / | 1.9%
COc1cccc(/C=N/NC(=O)CNC(=O)c2ccncc2)c1O | -15.3% | -6.3% | ? | -9.9% | / | -2.7%
Cc1cc2[nH]c(=O)c(=O)[nH]c2cc1S(=O)(=O)Nc1ccccc1F | 12.9% | 6.9% | -6.9% | -3.9% | / | -3.8%
O=C(Nc1cc2c(cc1Br)OCCCO2)c1cccnc1 | ? | 8.0% | ? | ? | / | 19.8%
CCc1ccc(NC(=O)Cc2c(C(=O)O)n(C)c3ccccc23)cc1 | 6.1% | -5.8% | 5.8% | ? | -0.7% | 0.7%
CCn1cnc2cc(NCc3ccccc3Cl)ccc21 | ? | ? | ? | 16.9µM* | / | ?
CCN(Cc1ccccc1)C(=O)Cn1cc(S(=O)(=O)Cc2cccc(Cl)c2)c2ccccc21 | / | / | / | 1.4% | / | /
Cc1cc(NC(=O)c2oc3c(c2C)-c2[nH]ncc2CC3)ccc1Br | / | / | / | 3.1% | / | /
Cc1ccc(-n2c(SCc3ccc([N+](=O)[O-])cc3)nc3ccccc3c2=O)cc1 | -26.0% | -2.5% | -1.2% | -1.2% | -0.8% | 0.7%
CC(C)c1ccc(OCc2ccc(C(=O)N3CCCC3)o2)cc1 | ? | 2µM* | ? | 16.9µM* | / | ?
Cc1ccc(NC(=O)COc2ccc(-c3nnco3)cc2)cc1S(=O)(=O)N1CCOCC1 | 18.3µM* | -2.4% | -16.4% | ? | -22.1% | -12.6%
CCc1nnc(NS(=O)(=O)c2ccc(N=Cc3c(C)[nH]n(-c4ccc(C)c(C)c4)c3=O)cc2)s1 | ? | -1.6% | 6.8% | 15.1µM* | ? | -1.2%
CCOC(=O)C1=C(C)NC(C)=C(C(=O)OCC)C1C(=O)OCC(=O)N1CCc2ccccc21 | ? | 8.6% | 18.4µM* | 1.3% | -3.9% | 3.8%
COc1ccc(CCC(=O)NCCS(=O)(=O)N2CCN(c3ccc(F)cc3)CC2)cc1 | ? | -2.2% | -8.3% | 12.5% | / | 0.6%
O=C(Nc1cc(N2CCOCC2)ncn1)c1ccc(F)cc1 | ? | ? | 5.8% | ? | / | 13.6%
CCOc1ccc(CCNC(=O)c2ccc3c(c2)c(C)c(C)n3C)cc1 | / | / | / | -13.1% | / | /
COc1cc(C=O)ccc1OCCCOc1ccc([N+](=O)[O-])cc1 | -14.5% | -3.2% | 1.5% | -0.4% | -66.7% | 0.6%
